Reference: PubChem BioAssay (NCATS)
Records with an inconclusive call do not appear. Active and inactive are the calls of the source. Calls come from the whole dose curve; as a rule, active = well fitted cell-killing curve with a large enough effect; inconclusive = small, poorly fitted or top-dose-only effect, or effect the other way; inactive = flat fitted curve, though single readings scatter.

Experiments:
Assay in all cases: Primary qHTS to identify gynecologic anti-cancer compounds using libraries of approved drugs and bioactive compounds (AID 1345084); note: nearly all actives have a fitted effect of over 55% in size
Es-2 = conditions: Gynecologic cancer cell panel viability, ATPlite luminescence, 48 h; series mostly up to 57.5 µM
How it was run: (§1)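 Cells, 1,000 per well, were allowed to settle for 16 h at 37 C before compound addition. Five concentrations were tested for 48 h, and viability was read by ATPlite luminescence after 15 min at room temperature.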

HeLa = conditions: Gynecologic cancer cell panel viability, ATPlite luminescence, 48 h; series mostly up to 57.5 µM
How it was run: as §1

Hek293T = conditions: Gynecologic cancer cell panel viability, ATPlite luminescence, 48 h, control line for the selectivity index; series mostly up to 57.5 µM
How it was run: as §1

JEG-3 = conditions: Gynecologic cancer cell panel viability, ATPlite luminescence, 48 h; series mostly up to 57.5 µM
How it was run: as §1

OV90 = conditions: Gynecologic cancer cell panel viability, ATPlite luminescence, 48 h; series mostly up to 57.5 µM
How it was run: as §1

PA-1 = conditions: Gynecologic cancer cell panel viability, ATPlite luminescence, 48 h; series mostly up to 57.5 µM
How it was run: as §1

SKOV3 = conditions: Gynecologic cancer cell panel viability, ATPlite luminescence, 48 h; series mostly up to 57.5 µM
How it was run: as §1

Tov-21-G = conditions: Gynecologic cancer cell panel viability, ATPlite luminescence, 48 h; series mostly up to 57.5 µM
How it was run: as §1

Tov112D = conditions: Gynecologic cancer cell panel viability, ATPlite luminescence, 48 h; series mostly up to 57.5 µM
How it was run: as §1

Measured: Potency

Cc1ccc(C(=O)Nc2ccc(Oc3cc4cnn(C)c4cc3-c3cn[nH]c3)c(F)c2)c(=O)n1-c1ccc(F)cc1
inactive: Es-2

CCS(=O)(=O)N1CCC([C@@H](C)n2c(C)c(C(=O)NCc3c(OC)cc(C)[nH]c3=O)c3ccccc32)CC1
inactive: all assays above

COc1cc2c(cc1O)C1(OC)Cc3ccc4c(c3C1N(C)CC2)OCO4 (centres undefined)
inactive: all assays above

C[C@@H]1O[C@@H](O[C@H]2[C@H](OC(C#N)c3ccc(O)cc3)O[C@H](CO)[C@@H](O)[C@@H]2O)[C@H](O)[C@H](O)[C@H]1O (some centres undefined)
inactive: all assays above

COC(=O)C1=C[C@@H](O)[C@@H](O)[C@H](O[C@@H]2O[C@H](COC(=O)/C=C/c3ccccc3)[C@@H](O)[C@H](O)[C@H]2O)C1
inactive: all assays above

C[C@@H]1C(=O)O[C@H]2[C@H]1CC[C@@]1(C)C(=O)C=C[C@](C)(O)[C@H]21
inactive: all assays above

COC(=O)C[C@@H]1C(C(=O)O)=CO[C@@H](O[C@@H]2O[C@H](CO)[C@@H](O)[C@H](O)[C@H]2O)/C1=C\COC(=O)/C=C\c1ccccc1
inactive: all assays above

CC1NC(=O)C(Cc2c[nH]c3ccccc23)NC1=O (centres undefined)
inactive: all assays above

C=C1C2=CC(O)C(C)C1(C)CC/C(C)=C/CCC1(C)OC1C2=O (centres undefined)
inactive: all assays above

C=CC1(C)CC2=CCC3C(C)(C(=O)O)CCCC3(C)C2CC1OC(C)=O (centres undefined)
inactive: all assays above

O=C(/C=C/c1ccc(O)c(O)c1)OCc1ccccc1O[C@@H]1O[C@H](CO)[C@@H](O)[C@H](O)[C@H]1O
inactive: all assays above

Cc1cc(O)cc(Oc2cc(C)c(C(=O)O)c(O)c2)c1
inactive: all assays above

COCCCNCC1COc2ccccc2O1 (centres undefined)
inactive: all assays above

C=CCc1ccc(O[C@@H]2O[C@H](CO[C@@H]3O[C@H](CO)[C@@H](O)[C@H](O)[C@H]3O)[C@@H](O)[C@H](O)[C@H]2O)c(O)c1
inactive: all assays above

CC(O)(CC(=O)O)CC(=O)O[C@@H]1[C@@H](O)[C@H](OCCc2ccccc2)O[C@H](CO)[C@H]1O (some centres undefined)
inactive: all assays above

O=c1ccn(C2OC(CO)C(O)C2O)c(=O)[nH]1 (centres undefined)
inactive: all assays above

C=C1CC2[C@]3(C)C(=C(O)C(=O)[C@@]2(C)[C@]2(C(=O)OC)C(=O)C(C)OC(=O)[C@@]12C)C(C)(C)C(=O)CC3O (some centres undefined)
inactive: all assays above

C/C=C1/[C@H](O[C@@H]2O[C@H](CO)[C@@H](O)[C@H](O)[C@H]2O)OC=C(C(=O)OC)[C@H]1CC(=O)O[C@@H]1O[C@H](CO)[C@@H](O)[C@H](O)[C@H]1O
inactive: all assays above
